Experimental data from PubChem BioAssay AID1159580 (chemical genetic matrix, 2015).
“And” between values parts separate entries of the source, which are not always exact repeats. Equal values may be shown once. Among all 5,500 compounds or so, about 2,000 (36%) were called active. About 18% were inconclusive and are not listed. Rule as the data show it: active = normalized growth mostly below about 0.91 (no sharp cut-off); inconclusive = no clear call, values can overlap the other calls; inactive = mostly above about 0.92. The list shows a part of the results.

Test: chemical genetic growth profiling, strain panel (AID 1159580);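 also: tested at 20 µM; growth read once vehicle control cultures reached saturation at 30 °C; 1 = growth at the plate median or of vehicle wells; lower values mean less growth of the strain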
Settings: S. cerevisiae deletion strains, growth OD

Measured: normalized growth

CC(C)(S)[C@@H](N)C(=O)O
inactive: locus YAL013W, strain DEP1, stronger effect = lower value 1.02 | locus YAL021C, strain ccr4, stronger effect = lower value 1.01 | locus YAL026C, strain drs2, stronger effect = lower value 1.01 | locus YAL030W, strain snc1, stronger effect = lower value 1.01 | locus YBL061C, strain skt5, stronger effect = lower value 1 | locus YBR009C, strain hhf1, stronger effect = lower value 0.992 | locus YBR021W, strain FUR4, stronger effect = lower value 1.03 | locus YBR023C, strain chs3, stronger effect = lower value 1.01 | locus YBR171W, strain sec66, stronger effect = lower value 1.01 | locus YBR229C, strain ROT2, stronger effect = lower value 1.01 | locus YBR231C, strain swc5, stronger effect = lower value 1 | locus YBR279W, strain paf1, stronger effect = lower value 0.997 | locus YCL011C, strain gbp2, stronger effect = lower value 1 | locus YCL016C, strain dcc1, stronger effect = lower value 1 | locus YCL029C, strain bik1, stronger effect = lower value 0.991 | locus YCL061C, strain MRC1, stronger effect = lower value 1.01 | locus YCL069W, strain vba3, stronger effect = lower value 0.993 | locus YCR088W, strain abp1, stronger effect = lower value 1.01 | locus YDL005C, strain med2, stronger effect = lower value 0.995 | locus YDL035C, strain GPR1, stronger effect = lower value 1.01 | locus YDL040C, strain nat1, stronger effect = lower value 1 | locus YDL074C, strain BRE1, stronger effect = lower value 1.03 | locus YDL101C, strain DUN1, stronger effect = lower value 1.03 | locus YDL134C, strain PPH21, stronger effect = lower value 1.01 | locus YDL185W, strain tfp1, stronger effect = lower value 0.988 | locus YDL192W, strain arf1, stronger effect = lower value 0.984 | locus YDR001C, strain nth1, stronger effect = lower value 1 | locus YDR069C, strain doa4, stronger effect = lower value 0.997 | locus YDR101C, strain arx1, stronger effect = lower value 0.986 | locus YDR137W, strain rgp1, stronger effect = lower value 1.05 | locus YDR150W, strain NUM1, stronger effect = lower value 1.01 | locus YDR159W, strain sac3, stronger effect = lower value 0.994 | locus YDR162C, strain NBP2, stronger effect = lower value 1 | locus YDR195W, strain ref2 0.997 | locus YDR297W, strain sur2, stronger effect = lower value 1.01 | locus YDR318W, strain mcm21, stronger effect = lower value 0.994 | locus YDR334W, strain swr1, stronger effect = lower value 1.01 | locus YDR335W, strain msn5, stronger effect = lower value 0.986 | locus YDR388W, stronger effect = lower value 0.991 | locus YDR392W, strain spt3, stronger effect = lower value 0.96 | locus YDR502C, strain sam2, stronger effect = lower value 0.996 | locus YEL003W, strain gim4, stronger effect = lower value 0.995 | locus YEL037C, strain rad23, stronger effect = lower value 1 | locus YEL061C, strain CIN8 (second series), stronger effect = lower value 0.995 | locus YEL061C, strain CIN8, stronger effect = lower value 1.01 | locus YER015W, strain faa2, stronger effect = lower value 1.01 | locus YER016W, strain bim1, stronger effect = lower value 0.994 | locus YER110C, stronger effect = lower value 0.989 | locus YER111C, strain swi4, stronger effect = lower value 1.01 | locus YER155C, strain BEM2 (second series), stronger effect = lower value 0.985 | locus YER155C, strain BEM2, stronger effect = lower value 1.01 | locus YER167W, strain BCK2, stronger effect = lower value 1.01 | locus YFR010W, strain ubp6, stronger effect = lower value 0.998 | locus YGL078C, strain dbp3, stronger effect = lower value 0.991 | locus YGL086W, strain mad1, stronger effect = lower value 0.995 | locus YGL167C, strain pmr1, stronger effect = lower value 1 | locus YGL173C, strain kem1, stronger effect = lower value 1 | locus YGL227W, strain vid30, stronger effect = lower value 0.992 | locus YGL240W, strain doc1, stronger effect = lower value 1.01 | locus YGL248W, strain PDE1, stronger effect = lower value 1.02 | locus YGL253W, strain hxk2, stronger effect = lower value 0.993 | locus YGR135W, strain pre9, stronger effect = lower value 0.989 | locus YGR252W, strain gcn5, stronger effect = lower value 1.01 | locus YHR013C, strain ard1, stronger effect = lower value 1 | locus YHR027C, strain rpn1, stronger effect = lower value 1.03 | locus YHR030C, strain SLT2, stronger effect = lower value 1.01 and 0.999 | locus YHR079C, strain IRE1 (second series), stronger effect = lower value 0.987 | locus YHR079C, strain IRE1, stronger effect = lower value 0.982 | locus YHR094C, strain hxt1, stronger effect = lower value 0.986 | locus YHR129C, strain ARP1, stronger effect = lower value 1.01 | locus YHR142W, strain chs7, stronger effect = lower value 1.01 | locus YHR200W, strain rpn10, stronger effect = lower value 1 | locus YIL066C, strain RNR3, stronger effect = lower value 1.01 | locus YIL073C, strain SPO22, stronger effect = lower value 0.975 | locus YIL125W, strain kgd1, stronger effect = lower value 0.997 | locus YIR030C, strain dcg1, stronger effect = lower value 0.989 | locus YJL092W, strain hpr5, stronger effect = lower value 1 | locus YJL095W, strain BCK1 (second series), stronger effect = lower value 1 | locus YJL095W, strain BCK1, stronger effect = lower value 1.05 and 1 | locus YJL115W, strain asf1, stronger effect = lower value 0.995 | locus YJL129C, strain trk1, stronger effect = lower value 0.987 | locus YJL134W, strain LCB3, stronger effect = lower value 1.01 | locus YJL154C, strain vps35, stronger effect = lower value 0.994 | locus YJL164C, strain tpk1, stronger effect = lower value 1.01 | locus YJL166W, strain qcr8, stronger effect = lower value 1.01 | locus YJL168C, strain set2, stronger effect = lower value 0.999 | locus YJL187C, strain SWE1 (second series), stronger effect = lower value 1.01 | locus YJL187C, strain SWE1, stronger effect = lower value 1
